Screening data from PubChem BioAssay.
Rows were chosen to be rich in hits. Some 3.6% of all compounds tested hit in one or more screens of this group.
LDHA inh: blocks human lactate dehydrogenase A; purified LDHA, NADH/diaphorase-resazurin fluorescence; stronger effect = lower value; 480,000 compounds, 0.15% hits; AID 1347041; activity change, % (values are at about 110 or 230 µM); in the data active means activity change below about -30%;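 further: plate controls were DMSO wells for no effect and wells without enzyme for full effect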
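Remaining NADH was detected by diaphorase (0.133 mg/mL) converting 37 µM resazurin to fluorescent resorufin, read at 0 and 20 minutes. The preceding 5-minute room-temperature reaction used 2 nM LDHA, 0.2 mM sodium pyruvate and 0.06 mM NADH at pH 7.4.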
TRHR ag: activates the human TRH receptor | P34981 | TRHR cells, calcium flux fluo-8, FDSS agonist mode | activation, % at 2 µM | 360,000 compounds, 0.18% hits | AID 493084; further: 0% is about no effect
Target sequence (P34981 whole entry, looked up): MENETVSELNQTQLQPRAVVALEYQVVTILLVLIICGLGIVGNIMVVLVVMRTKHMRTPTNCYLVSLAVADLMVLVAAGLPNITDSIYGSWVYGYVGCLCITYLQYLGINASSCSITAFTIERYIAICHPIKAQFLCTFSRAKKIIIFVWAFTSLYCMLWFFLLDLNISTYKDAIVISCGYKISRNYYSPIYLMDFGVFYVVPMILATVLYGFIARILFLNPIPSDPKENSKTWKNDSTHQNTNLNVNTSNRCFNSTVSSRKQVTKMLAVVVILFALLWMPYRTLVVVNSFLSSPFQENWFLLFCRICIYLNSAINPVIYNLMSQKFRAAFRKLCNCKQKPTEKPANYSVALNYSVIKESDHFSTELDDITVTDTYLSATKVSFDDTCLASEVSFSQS
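TRHR-expressing cells, plated overnight in medium with 10% serum, were loaded with fluo-8 calcium dye at room temperature. After a 10 s baseline, library compound was pin-added and calcium release was recorded kinetically (ex 480/em 530) as agonist response.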
D1 antag: antagonists of human D1 dopamine receptor; P21728; HEK293 TREx D1 cells, calcium flux, dopamine EC80; stronger effect = lower value; activity change, negative = inhibition, % at 10 µM; 360,000 compounds, 3.2% hits; in the data active means activity change below about -30%; further: on the % scale 0 is the no-effect control and ±100 the full control effect
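Cells carrying a force-coupled, tetracycline-inducible human D1 receptor report calcium flux. Each well gets a 10 s baseline, compound with 180 s monitoring, then an EC80 dopamine stimulus with a second 180 s kinetic read.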
TRHR PAM: allosteric enhancers of human TRH receptor. enhancement, % at 2 µM. TRHR cells, fluo-8 calcium fluorescence, EC20 TRH enhancement. 360,000 compounds, 0.66% hits; in the data active means enhancement above about 30%; further: 0% is about no effect
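Enhancer read-out: after compound pinning and an initial kinetic agonist-mode read, an EC20 of TRH (10 nM final) was injected and fluo-8 calcium signal (Ex 480/Em 530) followed at 1 s/cycle for 100 cycles in TRHR-expressing cells.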
D1 PAM: potentiators of human D1 dopamine receptor | P21728 | HEK293 TREx D1 cells, calcium flux, dopamine EC20 potentiation | potentiation, % at 10 µM | 360,000 compounds, 0.036% hits; in the data active means potentiation above about 30%; further: 0% is about no effect
D1 ag: agonists of human D1 dopamine receptor; activation, % at 2 µM; HEK293 T-REx D1 cells, calcium flux, agonist mode; AID 504660; 360,000 compounds, 1% hits; further: 0% is about no effect
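Inducible HEK293 T-REx D1 cells, force-coupled to calcium signalling, were plated at 4000 cells/well with tetracycline and held overnight at 30 C. After no-wash calcium dye loading, compound-evoked calcium rise over 180 s flagged agonists.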
* marks the source's active call; other numbers are inactive results; . = no result given; ! = not active in a repeat. Unless noted, no stated cut-off is given here; in the data, active means activation above about 30%; inactive means the rest.

SMILES	LDHA inh	TRHR ag	D1 antag	TRHR PAM	D1 PAM	D1 ag
COc1ccc2[nH]c3c(NCc4ccco4)ncnc3c2c1	2	0	-17	1	-5	3
COc1ccc(CC(=O)N2CCc3ccccc32)cc1	-14	-1	-1	10	-2	4
COc1ccccc1-c1nnc(SCC(=O)c2ccc(Br)s2)n1C	-9	.	.	.	.	.
COc1ccc(CNC(=O)CN2CCC(c3nc4ccccc4s3)CC2)cc1	0	.	.	.	.	.
Cc1ccc(C)c(N2C(=O)c3ccc(C(=O)Nc4ccccn4)cc3C2=O)c1	-9	.	.	.	.	.
CCOc1cc(C2C(C#N)=C(N)OC3=C2C(=O)CC(C)(C)C3)cc([N+](=O)[O-])c1O (stereo unspecified)	6	0	10	-4	-3	4
O=C(NCc1ccccc1)c1nc(S(=O)(=O)Cc2ccc(F)cc2)ncc1Cl	0	-2	-46*	-11	-2	1
Cc1ccc(C(=O)Nc2oc3ccccc3c(=O)c2-c2ccccc2)cc1	2	.	.	.	.	.
CCSc1nc2c(c(-c3ccc(C)o3)c1C#N)CCCC2	2	-1	-2	-2	-1	2
CCc1ccc(OC)c(S(=O)(=O)NCCOc2ccccc2)c1	3	-2	3	31*	-6	4
COc1cc(OC)c(CC2C(=O)Nc3cc(Cl)ccc32)c(OC)c1 (stereo unspecified)	89	.	.	.	.	.
N#C/C(=C\c1cccc([N+](=O)[O-])c1)c1ccc([N+](=O)[O-])cc1	-7	.	.	.	.	.
COc1ccc(S(=O)(=O)Nc2cc(S(=O)(=O)c3ccccc3)c(O)c(C)c2C)cc1	2	0	-3	-5	-2	0
CCC(=O)Nc1ccc2c(c1)C(=O)c1ccccc1C2=O	-2	0	-3	4	-3	0
Oc1c(C=Nc2cccc3cccnc23)sc2ccccc12	.	50*	-24	9	0	158*
CCOC(=O)c1cc(C(=O)OCC)c2ccccn2c1=O	-3	0	-33*	-8	-3	1
Nc1ccc(/C=C/C(=O)c2ccc(F)cc2)cc1	12	.	.	.	.	.
COc1ccccc1NC(=O)COC(=O)Cc1cccs1	-8	-1	-18	0	-4	1
O=C(Nc1ccccc1)C1CC(=O)n2ncnc2N1 (stereo unspecified)	0	1	-4	-5	6	3
COc1ccc(C23CC4CC(CC(C(=O)Nc5nc(C)cs5)(C4)C2)C3)cc1	11	.	.	.	.	.
O=C1CC(c2ccc(F)cc2)Sc2nc(C34CC5CC(CC(C5)C3)C4)nn21 (stereo unspecified)	-2	0	-52*	30	-8	2
Cc1cc(C(=O)OC(C)C(=O)NC(N)=O)c2ccccc2n1 (stereo unspecified)	-32*	.	.	.	.	.
O=C(c1ccc2c(c1)N(Cc1cccc(Cl)c1)C(=O)c1ccccc1S2(=O)=O)N1CCC(Cc2ccccc2)CC1	1	1	-34*	-1	-3	5
CCc1ccc(Nc2ccc3cc(S(=O)(=O)N4CCCC4)ccc3n2)cc1	0	.	.	.	.	.
O=C(NCc1c(Cl)cccc1Cl)c1ccc2nnsc2c1	-1	-1	-44*	-3	-2	1
SMILES	LDHA inh	TRHR ag	D1 antag	TRHR PAM	D1 PAM	D1 ag
C=C(C)c1cccc(C(C)(C)NC(=O)N2CCC(C)CC2)c1	-3	0	-43*	-9	-9	0
COC(=O)c1sc(S(=O)(=O)N2CCCCC2C)c(C(=O)OC)c1C (stereo unspecified)	1	-1	-59*	20	-1	1
CC[Si](C)(CC)COC(=O)CCC[N+](C)(C)C	-20	.	.	.	.	.
COc1cccc(-n2c(=O)c3sccc3n(Cc3cc(=O)n4cc(Cl)ccc4n3)c2=O)c1	-9	-2	-32*	10	0	-1
O=C(NCCC(=O)N1CCN(c2ncccn2)CC1)c1ccc(Br)cc1	-32*	.	.	.	.	.
COc1cccc(NC(=O)CSc2nc3ccccc3c(=O)n2C)c1	-5	-1	1	-4	7	50*
c1ccc2c(CSC3=NCCCN3)cccc2c1	-3	.	.	.	.	.
COc1cc(Nc2c3ccccc3nc3ccccc23)cc(OC)c1OC	24	-3	6	2	-1	3
Cc1sc2nc(CN3CCCCC3)nc(Sc3nnnn3C)c2c1C	16	.	.	.	.	.
O=C(O)C1CCCCC1C(=O)OCCCCOC(=O)C1CCCCC1C(=O)O (stereo unspecified)	-5	0	-31*	2	-5	1
O=C(NCc1nc(-c2ccc(C(F)(F)F)cc2)no1)c1cccs1	-3	0	-34*	2	2	4
CC(Sc1nnnn1C1CC1)C(=O)N1CC(=O)Nc2ccccc21 (stereo unspecified)	-1	-1	-32*	-7	-3	1
COC(=O)c1ccc(COc2cc(O)c3c(c2)OC(C)(C)CC3=O)cc1	-4	0	-35*	3	6	18
O=C(Nc1cc(Cl)cc(Cl)c1)c1coc(=O)c(Br)c1	-4	1	-46*	-4	-2	37*
CCCCN(Cc1ccccc1)c1ccc(C(=O)O)cc1NS(=O)(=O)c1ccc(CC(C)C)cc1	2	.	.	.	.	.
COCCCNC(=O)COc1ccc(Br)cc1Cl	-11	0	-34*	12	-2	1
Cc1ccc(CS(=O)(=O)CCC(=O)NCc2cccs2)cc1	-6	-1	-32*	3	-8	-1
COc1cnc(-c2ccccn2)nc1Sc1ccccc1Cl	-2	0	26	-5	3	32*
Cc1ccc2c(c1)C1CN(C)CCC1N2S(=O)(=O)c1ccc(C(C)C)cc1 (stereo unspecified)	-1	1	-31*	0	-6	3
CCCCn1c(-c2cccs2)nc2oc3ccccc3c(=O)c2c1=O	1	-1	-1	-2	0	1
CNc1c(NC(=O)c2cccc(F)c2)c(=O)oc2ccccc12	-13	.	.	.	.	.
NC(=O)N/N=C/c1coc2ccc3ccccc3c2c1=O	-2	0	-71*	-3	-11	1
Clc1cc(CNCc2cccs2)cc2c1OCCCO2	-1	.	.	.	.	.
O=C(Nc1ccc(F)cc1)OCCOc1ccc([N+](=O)[O-])cc1	-1	-1	-28	-12	-1	1
